Among the data in PubChem BioAssay are z-score and composite z-score values, retold here.

Calls of active or inactive are those of the source. Unless noted, the rule behind the calls is not given here.

A short description of assay [1]: resazurin metabolic signal in HepG2 cells – cell-based, resazurin fluorescence, 24 h, PK04 Diversity Set, profiling panel (AID 1172). Note: test concentration not given here. Particulars: HepG2 viability, higher = more signal.
Assay [2] in a line: budding yeast growth changes without added modifier – OD600, strain BY4716, 24 h, basal condition, primary screen (AID 1173). Particulars: S. cerevisiae BY4716 growth, OD600, 24 h; higher = more signal, called active from +8 up or from −8 down.
A short description of assay [3]: viability profiling in MM1S myeloma cells – cell-based, resazurin fluorescence, basal, 24 h, PK04 Diversity Set, profiling panel (AID 1174).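 Note: MM1S multiple myeloma cell line; test concentration not given here.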 Particulars: higher = more signal, called active from +8 up or from −8 down.
The target of assay [4] is Dihydroorotate dehydrogenase (quinone), mitochondrial (Plasmodium falciparum (isolate 3D7)) (UniProt Q08210). Briefly: inhibition of P. falciparum DHODH – biochemical, C-terminal His tag, absorbance 600 nm, primary screen (AID 1175).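 Note: recombinant parasite enzyme with a five histidine tag at its C terminus; test concentration not given here.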 Particulars: PfDHODH enzyme, DCIP absorbance 600 nm; higher = more signal, called active from +8 up or from −8 down.
Sequence of Dihydroorotate dehydrogenase (quinone), mitochondrial (Plasmodium falciparum (isolate 3D7)) (Q08210 whole entry, looked up): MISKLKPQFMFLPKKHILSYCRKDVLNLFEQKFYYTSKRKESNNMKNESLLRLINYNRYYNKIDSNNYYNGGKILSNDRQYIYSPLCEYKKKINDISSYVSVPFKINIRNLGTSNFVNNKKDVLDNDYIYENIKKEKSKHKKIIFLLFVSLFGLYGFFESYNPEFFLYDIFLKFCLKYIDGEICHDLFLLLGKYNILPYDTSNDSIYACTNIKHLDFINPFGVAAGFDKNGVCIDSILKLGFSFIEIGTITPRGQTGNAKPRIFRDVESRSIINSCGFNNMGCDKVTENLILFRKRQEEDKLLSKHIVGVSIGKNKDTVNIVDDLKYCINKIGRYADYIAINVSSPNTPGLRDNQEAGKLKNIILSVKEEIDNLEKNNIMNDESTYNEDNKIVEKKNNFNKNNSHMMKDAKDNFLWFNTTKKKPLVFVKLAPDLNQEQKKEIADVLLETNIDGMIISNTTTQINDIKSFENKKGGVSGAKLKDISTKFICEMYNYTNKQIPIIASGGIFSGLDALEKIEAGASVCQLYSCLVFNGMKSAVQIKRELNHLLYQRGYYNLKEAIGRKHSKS
Assay [5] can be described thus: inhibition of PAO1 biofilm formation – strain PAO1, LB-PBS medium, absorbance 600 nm, primary screen (AID 1176). Note: test concentration not given here. Particulars: P. aeruginosa PAO1 growth/biofilm, A600, 12 h; higher = more signal.
The nature of assay [6]: growth modulation of vineyard yeast isolate – strain RM11-1a, OD600, basal, 24 h, primary screen (AID 1177).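 Note: cultures grown under basal conditions with no added stressor; test concentration not given here.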 Particulars: S. cerevisiae RM11-1a growth, OD600, 24 h; higher = more signal, called active from +8 up or from −8 down.
Assay [7] is described as follows: growth of efflux-deficient E. coli DRC39 – strain DRC39, OD650, 24 h, E. coli filamentation inducers, primary screen (AID 1178).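 Note: growth measured as culture turbidity by optical density at 650 nm; test concentration not given here.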 Particulars: E. coli DRC39 acrAB, higher = more signal, called active from +8 up or from −8 down.
A short description of assay [8]: growth of efflux-deficient E. coli DRC39 – strain DRC39, OD650, 48 h, E. coli filamentation inducers, primary screen (AID 1179).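 Note: screen aims at cell division blockers that make cells filament.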 Particulars: E. coli DRC39 delta-acrAB growth, higher = more signal, called active from +8 up or from −8 down.
Assay [9] is described as follows: viability profiling in RPMI8226 myeloma cells – cell-based, resazurin fluorescence, basal, 24 h, PK04 Diversity Set, profiling panel (AID 1180).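 Note: RPMI8826 multiple myeloma cell line at 5000 cells per well; test concentration not given here.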 Particulars: higher = more signal.
The target in assay [10] is E3 ubiquitin-protein ligase XIAP (Homo sapiens) (UniProt P98170). As to the kind of experiment: small molecules binding XIAP protein – biophysical, small-molecule microarray, fluorescence 635 nm, primary screen (AID 1181).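 Note: score merges 667 nm emission and signal to noise over triplicate slides.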 Particulars: higher = more signal.
Sequence of E3 ubiquitin-protein ligase XIAP (Homo sapiens) (P98170 whole entry, looked up): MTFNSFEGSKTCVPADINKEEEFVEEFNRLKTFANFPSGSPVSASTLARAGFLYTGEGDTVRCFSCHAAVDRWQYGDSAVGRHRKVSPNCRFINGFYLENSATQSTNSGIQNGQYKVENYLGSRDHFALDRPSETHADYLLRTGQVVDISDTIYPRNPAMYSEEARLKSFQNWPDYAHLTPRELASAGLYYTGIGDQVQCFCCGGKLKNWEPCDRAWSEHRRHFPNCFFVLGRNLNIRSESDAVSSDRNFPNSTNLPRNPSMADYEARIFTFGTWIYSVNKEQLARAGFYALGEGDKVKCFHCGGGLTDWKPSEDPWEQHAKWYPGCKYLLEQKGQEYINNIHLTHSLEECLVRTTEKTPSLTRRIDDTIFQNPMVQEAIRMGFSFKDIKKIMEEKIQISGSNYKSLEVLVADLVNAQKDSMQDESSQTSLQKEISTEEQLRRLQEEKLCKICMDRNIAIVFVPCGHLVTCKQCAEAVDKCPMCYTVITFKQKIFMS

`O=C1C=C[C@@H](O)[C@@H]2[C@@H]3C(=O)N(C[C@@H]4CCCO4)C(=O)[C@@H]3CC[C@@H]12`: the z-score was 0.111 in [1]; 0.499 (inactive) in assay [2]; 0.561 (inactive) in assay [3]; -0.425 (inactive) in assay [5]; 0.0539 (inactive) in assay [6]; 0.117 (inactive) in [7]. In addition, the values for the z-score in [8] and in assay [9] were -0.282 (inactive) and 0.91, respectively. Besides, the composite z-score was -0.0546 (inactive) in assay [4] and 0.0032 in [10].

Consider `COc1cccc([C@H]2Oc3ccc(OC)cc3C(=NO[C@H](C)c3cn([C@H](CO)Cc4ccccc4)nn3)[C@@H]2O)c1`, for which the z-score in assay [1] is -0.26; in [2], 0.723 (inactive); in assay [3] it was -0.328 (inactive); in assay [5], 0.417 (inactive); in assay [6], -1.11 (inactive); in assay [7], 0.753 (inactive). Also, the z-score was 0.571 (inactive) in assay [8] and 0.249 in assay [9]. Also, the values for the composite z-score in [4] and in assay [10] were -0.755 (inactive) and -0.278, respectively.

With `CC(CCN1CCCCc2nc(C)c(C)cc21)=NO[C@@H](C)c1cn([C@H](CO)Cc2ccccc2)nn1`, the z-score in assay [1] was -0.841; in assay [2], 0.102 (inactive); in [3], -1.85 (inactive); in assay [5], -0.631 (inactive); in assay [6], 0.736 (inactive); in [7], 0.882 (inactive). The results for the z-score in [8] and in assay [9] were 1.46 (inactive) and -0.483, respectively. Moreover, the composite z-score in assay [4] is -1.55 (inactive); in assay [10], -0.127.

As to `C=CC[C@@H]1C=C[C@H](ON=C[C@@H](C)[C@H](OCc2ccccc2)C(C)C)[C@@H](CO)O1`, the z-score in assay [1] is 0.0253; in [2] it was -5.6 (inactive); in assay [3], -0.865 (inactive); in [5] it was 0.241 (inactive); in [6], -0.62 (inactive); in [7], -0.295 (inactive). The z-score was -0.238 (inactive) in assay [8] and -0.183 in assay [9]. For the same compound, the composite z-score is -0.408 (inactive) in assay [4] and -0.138 in assay [10].

In the case of `COC(=O)CC=C[C@@H](C)[C@H](OCc1cccc(-c2ccccc2)c1)C1CCCCC1`, the z-score is -0.307 in assay [1]; -0.0348 (inactive) in assay [2]; 0.45 (inactive) in assay [3]; -0.409 (inactive) in assay [5]; 1.82 (inactive) in assay [6]; -0.933 (inactive) in assay [7]. In addition, the z-score was -0.661 (inactive) in [8] and 0.403 in assay [9]. In addition, the values for the composite z-score in assay [4] and in [10] were -3.69 (inactive) and -0.267, respectively.

Turning to `CC(C)=CCCC(C)=CCON=C1C[C@@H](O)[C@@H](O)[C@@H]2[C@@H]3C(=O)N(C4CCCCC4)C(=O)[C@@H]3CC[C@@H]12`, the z-score in [1] is -0.199; in [2], -0.81 (inactive); in [3], -0.454 (inactive); in [5], 0.565 (inactive); in [6] it was -0.709 (inactive); in assay [7], 0.0915 (inactive). Further, the values for the z-score in assay [8] and in [9] were -0.742 (inactive) and -0.51, respectively. Moreover, the figures for the composite z-score in [4] and in assay [10] were -0.42 (inactive) and 0.0905, respectively.

For `CO[C@H]1COC(=O)CC=C[C@H](C)[C@@H](OC)COC(=O)[C@H](C)COC(=O)CC=C[C@@H]1C`, the z-score in [1] was 0.531; in [2] it was -0.319 (inactive); in [3], 0.254 (inactive); in assay [5] it was -0.838 (inactive); in assay [6] it was 0.606 (inactive); in assay [7], 0.827 (inactive). Moreover, the z-score in assay [8] is 0.0975 (inactive); in [9] it was -0.501. For the same compound, the composite z-score in assay [4] is 0.491 (inactive); in assay [10], -0.256.

Consider `CC[C@@H](c1ccccc1)n1c(=O)n2n(c1=O)[C@H]1[C@H](O)[C@@H]3O[C@@H]3C(=NOC[C@@H](O)COCc3ccco3)[C@H]1CC2`, for which the z-score in [1] is -0.466; in [2], 0.626 (inactive); in [3] it was -0.617 (inactive); in [5], -0.613 (inactive); in [6], -1.11 (inactive); in [7], 0.243 (inactive). For the same compound, the results for the z-score in assay [8] and in assay [9] were 0.047 (inactive) and -0.257, respectively. The composite z-score in assay [4] is -0.337 (inactive); in assay [10] it was -0.117.

Take `Cc1ccc(S(=O)(=O)N[C@@H]2COC(=O)[C@@H](C)COC(=O)CC=C[C@H]2C)cc1`: the z-score is 0.0896 in assay [1]; 0.426 (inactive) in assay [2]; 0.258 (inactive) in assay [3]; -0.413 (inactive) in assay [5]; 1.02 (inactive) in [6]; 0.155 (inactive) in [7]. The values for the z-score in [8] and in assay [9] were -0.73 (inactive) and -0.0722, respectively. Moreover, the composite z-score was 0.264 (inactive) in assay [4] and 0.214 in assay [10].

Consider `CC(C)(C)N1C(=O)[C@H]2[C@H]3[C@H](O)[C@H](O)CC(=O)[C@H]3CC[C@H]2C1=O`, for which the z-score in assay [1] is -0.915; in [2] it was -0.573 (inactive); in assay [3] it was 0.319 (inactive); in [5], -0.908 (inactive); in [6], 0.143 (inactive); in assay [7], -0.403 (inactive). Besides, the values for the z-score in assay [8] and in assay [9] were -0.738 (inactive) and -0.383, respectively. In addition, the composite z-score in assay [4] is 0.236 (inactive); in assay [10] it was -0.0378.

For the compound `CON=C(C)CCC(=O)OC[C@H]1O[C@H](c2ccccc2)C=C[C@@H]1Oc1ccc(OC)cc1`, the z-score in assay [1] is 0.0444; in assay [2], 0.831 (inactive); in assay [3] it was 0.289 (inactive); in [5], 0.0981 (inactive); in assay [6] it was 1.44 (inactive); in assay [7], 0.732 (inactive). Moreover, the figures for the z-score in [8] and in assay [9] were -1.76 (inactive) and 0.268, respectively. For the same compound, the results for the composite z-score in [4] and in [10] were -0.0389 (inactive) and 0.0619, respectively.

Turning to `COc1ccc(O[C@H]2C=C[C@@H](c3ccccc3)O[C@@H]2COC(=O)CCC(C)=NOC[C@@H](O)[C@H]2O[C@@H]3OC(C)(C)O[C@@H]3[C@H]2O)cc1`, the z-score in assay [1] is 0.0784; in assay [2], -0.727 (inactive); in assay [3], 0.0383 (inactive); in assay [5] it was -0.348 (inactive); in assay [6], 0.28 (inactive); in assay [7], 1.18 (inactive). For the same compound, the z-score was -1.02 (inactive) in assay [8] and 1.04 in assay [9]. Moreover, the results for the composite z-score in [4] and in assay [10] were -1.15 (inactive) and -0.0559, respectively.

For `CC(=O)OC[C@H]1O[C@H](CCON=C2[C@H]3CCn4c(=O)n(-c5ccccc5)c(=O)n4[C@H]3[C@H](O)[C@@H]3O[C@H]23)C=C[C@@H]1OC(C)=O`, the z-score in [1] was -0.609; in assay [2] it was 0.0957 (inactive); in assay [3] it was -3.19 (inactive); in [5], -0.95 (inactive); in [6], 0.393 (inactive); in assay [7], 0.785 (inactive). Moreover, the z-score was 1.17 (inactive) in assay [8] and -0.759 in assay [9]. For the same compound, the composite z-score in assay [4] was 0.33 (inactive); in assay [10] it was -0.148.
